According to PubChem BioAssay (Tox21):
Inconclusive results are not listed. A call without a number means that no potency is given here. Values without a mark were called inactive. Activity calls are given as the source filed them. Calls follow the shape of the dose curve; as a rule, active = well fitted inhibition curve with a large enough effect in the repeat runs; inconclusive = weak or mixed curves; inactive = flat fitted curve, though single readings scatter.

Target: Voltage-gated inwardly rectifying potassium channel KCNH2 (Homo sapiens) (UniProt Q12809)
Sequence (Q12809 whole entry, looked up): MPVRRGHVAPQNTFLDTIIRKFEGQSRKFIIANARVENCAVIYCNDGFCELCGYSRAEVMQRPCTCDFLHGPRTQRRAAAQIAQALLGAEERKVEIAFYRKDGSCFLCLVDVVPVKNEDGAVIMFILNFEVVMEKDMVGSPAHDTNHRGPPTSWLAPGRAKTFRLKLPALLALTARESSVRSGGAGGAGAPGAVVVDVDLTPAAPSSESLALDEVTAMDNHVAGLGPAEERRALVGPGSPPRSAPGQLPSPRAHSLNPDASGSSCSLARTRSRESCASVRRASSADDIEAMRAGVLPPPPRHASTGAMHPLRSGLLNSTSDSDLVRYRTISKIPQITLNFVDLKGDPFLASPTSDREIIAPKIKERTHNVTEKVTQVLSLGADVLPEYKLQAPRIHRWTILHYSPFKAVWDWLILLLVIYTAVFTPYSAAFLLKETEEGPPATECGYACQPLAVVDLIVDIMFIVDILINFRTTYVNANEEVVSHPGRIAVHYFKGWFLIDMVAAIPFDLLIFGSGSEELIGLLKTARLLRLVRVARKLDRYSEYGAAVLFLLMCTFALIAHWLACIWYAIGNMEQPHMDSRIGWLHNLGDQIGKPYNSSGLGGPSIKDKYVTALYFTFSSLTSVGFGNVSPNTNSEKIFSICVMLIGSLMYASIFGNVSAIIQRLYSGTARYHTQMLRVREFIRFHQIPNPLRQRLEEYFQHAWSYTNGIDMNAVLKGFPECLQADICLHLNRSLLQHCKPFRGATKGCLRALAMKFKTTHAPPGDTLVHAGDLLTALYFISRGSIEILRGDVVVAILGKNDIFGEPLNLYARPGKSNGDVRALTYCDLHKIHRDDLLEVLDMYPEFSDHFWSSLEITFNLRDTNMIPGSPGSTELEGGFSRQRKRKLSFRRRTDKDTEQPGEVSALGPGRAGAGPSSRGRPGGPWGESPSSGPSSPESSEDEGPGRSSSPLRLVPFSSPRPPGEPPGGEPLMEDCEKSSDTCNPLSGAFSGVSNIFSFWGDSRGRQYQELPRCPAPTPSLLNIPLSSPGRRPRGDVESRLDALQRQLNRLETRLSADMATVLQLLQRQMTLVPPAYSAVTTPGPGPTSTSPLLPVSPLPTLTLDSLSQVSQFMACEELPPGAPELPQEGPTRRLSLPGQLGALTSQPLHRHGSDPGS
Assay: Human Ether-a-go-go-Related Gene (hERG) channel small molecule antagonists: fluorescence cell-based qHTS assay (AID 1671200); also: nearly all actives have a fitted effect of over 50% in size
Conditions: hERG-U2OS cells, FluxOR thallium flux fluorescence; series mostly up to 76.8 µM
Source text: National Center for Advancing Translational Sciences [NCATS]
U.S. Environmental Protection Agency [EPA]
National Institutes of Environmental Health Sciences [NIEHS]
National Toxicology Program [NTP]
U.S. Food and Drug Administration [FDA]
Mutations in the hERG channel cause Long QT (LQT) syndrome. LQT syndrome is a cardiac disorder which can cause ventricle arrhythmia and sudden death. Additionally, compounds which block the hERG channel can cause acquired LQT syndrome. Several FDA approved drugs have been removed from the market due to their hERG blocking activity. A cell-based hERG channel inhibition assay can be used to screen chemical compounds that inhibit hERG channel. This assay measures hERG channel activity using thallium ions as surrogate ions to measure potassium into the cells.
Tox21 Assay Protocol Summary:
hERG-U2OS cells were resuspended in culture medium and dispensed into 1536-well, black wall/clear-bottom plates at 1000cells/well/3uL using a Multidrop Combi dispenser (Thermo Fisher, Waltham, MA). After plates were incubated at 37 C overnight, 3 uL of Loading Buffer provided by FluxOR II Potassium Ion Channel Assay kit (Thermo, Carlsbad, CA) was added to each well. The assay plates were then incubated at room temperature in the dark for 1h. […] After the assay plates were incubated at room temperature for 10 min, 1 uL of Stimulus Buffer provided by FluxOR II Potassium Ion Channel Assay kit was added into each well and fluorescence intensity (480nm excitation/540nm emission) was continuously measured for 2 min at 1 second intervals using a Functional Drug Screening System (FDSS) 7000EX kinetic plate reader (Hamamatsu, Japan).
Potency is read from the fitted curve at half-maximal effect.

Compound	activity change, negative = inhibition	Potency
CC1=CC[C@@H]2C[C@H]1C2(C)C	-0.97% [at 15.8 µM]	–
CC[C@@H](CO)NCCN[C@@H](CC)CO	–	inactive
CCN(CC)c1cccc(O)c1	–	inactive
CCCCCCCCCCCCCC(=O)OCC(O)CO (stereo not given)	–	inactive
CCN(CC)CCNC(=O)c1cc(Cl)c(N)cc1OC	–	inactive
Cc1cn([C@H]2C[C@H](F)[C@@H](CO)O2)c(=O)[nH]c1=O	–	inactive
COc1ccc(C2C(=O)c3ccccc3C2=O)cc1	–	inactive
O=C(C(=O)c1ccco1)c1ccco1	–	inactive
CCOCCC(=O)OCC	–	inactive
Nc1ccc(NC(=O)c2ccc(N)cc2)cc1	–	inactive
O=C(O)c1cccc(C[C@@H]2COc3ccc(OCc4nc5cc(F)ccc5s4)cc3[C@@H]2O)c1	–	inactive
Cc1ccccc1S(N)(=O)=O	–	inactive
CC(C)COC(=O)c1ccc(O)cc1	–	inactive
CCCCCCCCCCCCCCCCCC(=O)OCC(CC)CCCC (stereo not given)	–	inactive
CC1CCc2nccnc21 (stereo not given)	–	inactive
O=C(NC(Cc1cc(=O)[nH]c2ccccc12)C(=O)O)c1ccc(Cl)cc1 (stereo not given)	–	inactive
FC(F)(F)C(F)(F)C(F)(F)C(F)(F)CCI	–	inactive
CC(=O)OCCC1CCCCC1	–	inactive
O=C1OC[C@H](Cc2cccc(O)c2)[C@H]1Cc1cccc(O)c1	–	inactive
CCCCCCCCCCCCCOS(=O)(=O)O	–	inactive

Compound	activity change, negative = inhibition	Potency
CN(C)CC/C=C1\c2ccccc2Sc2ccc(Cl)cc21	–	3.01 µM (active)
Nc1ccc(F)cc1	–	inactive
CSSc1ccoc1C	–	inactive
CCC(=O)OCc1ccc(OC)cc1	–	inactive
COc1ccc(N)c([N+](=O)[O-])c1	–	inactive
CC(CCc1ccc(O)cc1)NCCc1ccc(O)c(O)c1 (stereo not given)	–	13.4 µM (active)
Cc1ccc2c(c1[N+](=O)[O-])C(=O)c1ccccc1C2=O	–	inactive
c1ccc(CNc2ncnc3c2ncn3C2CCCCO2)cc1 (stereo not given)	–	inactive
CCC1CCC(CCC(=O)O)C1 (stereo not given)	–	inactive
C=CC(=O)O	–	inactive
COC(CC(C)CCCC(C)(C)O)OC (stereo not given)	–	inactive
COC(C)(C)OC	–	inactive
Nc1nc(-c2ccc([N+](=O)[O-])cc2)cs1	–	inactive
CCCCCCCCCCCCCOC(=O)CCSCCC(=O)OCCCCCCCCCCCCC	-9.44% [at 15.8 µM]	–
CCCCCc1ccco1	–	inactive
C1CCCCC1	–	inactive
CCN(Cc1cccc(S(=O)(=O)O)c1)c1ccc(C(=C2C=CC(=[N+](CC)Cc3cccc(S(=O)(=O)O)c3)C=C2)c2ccccc2S(=O)(=O)[O-])cc1	–	inactive
CC(C)N(C)C	–	inactive
CC(O)Cn1cnc2c1c(=O)n(C)c(=O)n2C (stereo not given)	–	inactive
CC(=O)Oc1cccc(O)c1	–	inactive
